Measured values as given in PubChem BioAssay (NCATS).
Records with an inconclusive call do not appear. Calls of active or inactive are those of the source. Calls come from the whole dose curve; as a rule, active = well fitted inhibition curve with a large enough effect; inconclusive = small, poorly fitted or top-dose-only effect; inactive = flat fitted curve, though single readings scatter.

Experiment: P-glycoprotein substrates identified in KB-8-5-11 adenocarcinoma cell line, qHTS therapeutic library screen (AID 1346987); note: nearly all actives have a fitted effect of over 65% in size
Details: KB-8-5-11 (P-gp overexpressing) viability, CellTiter-Glo, 72 h; series mostly up to 44.5 µM; activity change, negative = cytotoxicity: at the top concentration
Procedure, shortened: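 Compounds are pinned in dose-response onto KB-8-5-11 cells (500 cells/well, colchicine-free medium) and left 72 h at 37 degree C. CellTiter-Glo luminescence then yields AC50 values.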
% is set by controls: 0 for no effect and ±100 for the full control effect; potency is the fitted concentration of half-maximal effect.

| Compound | activity change, negative = cytotoxicity | Potency | outcome |
| --- | --- | --- | --- |
| CC(C)c1cc(C(=O)N2CC[C@H](NC(=O)C3CC3)C2)n[nH]1 | -8.08% (inactive) |  |  |
| C[C@@H]1C(=O)O[C@H]2[C@@H](O)C34[C@H]5C[C@@H](C(C)(C)C)C36[C@@H](OC(=O)[C@@H]6O)O[C@@]4(C(=O)O5)[C@@]12O (stereo partly drawn) | -8.69% (inactive) |  |  |
| COc1cccc(C(=O)N2CCN(C(=O)COc3cccc(C)c3)CC2)c1OC |  | 23.1 µM (active) |  |
| CC(C)CCC[C@@H](C)[C@H]1CC[C@H]2[C@@H]3CC(=O)[C@H]4C[C@@H](O)CC[C@]4(C)[C@H]3CC[C@]12C | -15.6% (inactive) |  |  |
| CC[C@H]1OC(=O)[C@](C)(F)C(=O)[C@H](C)[C@@H](O[C@@H]2O[C@H](C)C[C@H](N(C)C)[C@H]2O)[C@](C)(OC)C[C@@H](C)C(=O)[C@@H](C)[C@H]2N(CCCCn3cc(-c4cccc(N)c4)nn3)C(=O)O[C@]12C | -14.7% (inactive) |  |  |
| Cc1cc(C)nc(NS(=O)(=O)c2ccc(NC(=S)NC(=O)COc3ccc(Br)cc3Cl)cc2)n1 |  |  | inactive |
| c1ccc(N2CCN(CCc3nn[nH]n3)CC2)cc1 | -6.1% (inactive) |  |  |
| O=C(Nc1ccc(S(=O)(=O)Nc2nccs2)cc1)C(c1ccccc1)c1ccccc1 | 7.58% (inactive) |  |  |
| CC(C)[N+]1(C)C2CCC1CC(OC(=O)C(CO)c1ccccc1)C2 (stereo not drawn) | -11.6% (inactive) |  |  |
| C=CC1(C)C=C2C(=O)OC(=O)C3=C(CCCC3(C)C)C2(O)CC1 (stereo not drawn) |  |  | inactive |
| CC1(C)CCC2(C(=O)OC3OCC(O)C(O)C3O)CCC3(C)C(=CCC4C5(C)CC(O)C(OC6OC(COC7OCC(O)C(O)C7O)C(O)C(O)C6O)C(C)(C)C5CCC43C)C2C1 (stereo not drawn) |  |  | inactive [at 9.29 µM] |
| CC(O)(CC(=O)O)CC(=O)OCc1ccc(O[C@@H]2O[C@H](CO)[C@@H](O)[C@H](O)[C@H]2O)cc1 (stereo partly drawn) |  |  | inactive [at 17.3 µM] |
| CC1=CC(=O)C2(OC3OC(C)C(O)C(OC(=O)/C=C/c4ccccc4)C3O)C=COC(OC3OC(CO)C(O)C(O)C3O)C12 (stereo not drawn) |  |  | inactive [at 17.3 µM] |
| CC(C)(O)/C=C/C1=CC(=O)[C@@](C)(O)C[C@H]1O | 7.04% (inactive) |  |  |
| O=C(OC[C@@]1(O)CO[C@@H](O[C@H]2[C@H](Oc3ccc(O)cc3)O[C@H](CO)[C@@H](O)[C@@H]2O)[C@@H]1O)c1ccc(O)cc1 | 1.59% [at 17.3 µM] (inactive) |  |  |
| O=C(O)C1CN(Cc2ccc(-c3nc4cc(Cc5ccccc5F)ccc4s3)c(F)c2)C1 | 0.617% [at 9.29 µM] (inactive) |  |  |
| COC(=O)C1=CO[C@@H](O)C2C(CO)=CCC12 (stereo partly drawn) | 3.14% (inactive) |  |  |
| COc1ccc(-c2ccc(-c3cn(C(=O)N4CCCCC4c4ccccc4)nn3)cc2)cc1 (stereo not drawn) | -26.2% (inactive) |  |  |
| Cc1ccccc1C#Cc1ccc(CCC(=O)O)cc1 | -7.83% (inactive) |  |  |

| Compound | activity change, negative = cytotoxicity | Potency | outcome |
| --- | --- | --- | --- |
| COC(=O)N1CCC(n2ncc3c(N4CCOCC4)nc(-c4ccc(NC(=O)Nc5ccc(CO)cc5)cc4)nc32)CC1 |  | 2.59 µM (active) |  |
| Cc1oc2ccccc2c1CNC(=O)NCc1cccs1 | -6.09% (inactive) |  |  |
| C[C@@H]1[C@H]2[C@H](O[C@@H]3O[C@H](CO)[C@@H](O)[C@H](O)[C@H]3O)OC=C(C(=O)O)[C@H]2C[C@@H]1O | -1.03% (inactive) |  |  |
| C/C=C(\C)C(=O)OCC1OC(OC2OC(COC(=O)/C(C)=C/C)C(OC3OC(CO)C(OC(=O)/C(C)=C/C)C(OC(=O)/C(C)=C/C)C3O)C(O)C2O)C(O)C(O)C1OC1OC(CO)C(OC(=O)/C(C)=C/C)C(OC(=O)/C(C)=C/C)C1O (stereo not drawn) | 8.2% [at 9.29 µM] (inactive) |  |  |
| COc1ccc([C@@]2(O)c3c(ccc4c3OC(C)(CCC=C(C)C)C=C4)NC(=O)[C@@H]2OC)cc1 (stereo partly drawn) | 0.889% [at 17.3 µM] (inactive) |  |  |
| COC(=O)N(C)c1c(N)nc(-c2nn(Cc3ccccc3F)c3ncccc23)nc1N | 6.37% (inactive) |  |  |
| C[C@@H]1O[C@@H](O[C@H]2[C@H](O)[C@@H](O)[C@H](O[C@H]3[C@H](O[C@H]4CC[C@@]5(C)C(=CC[C@@H]6C5CC[C@]5(C)[C@@H]7[C@H](C[C@@H]65)O[C@]5(CC[C@@](C)(CO[C@@H]6O[C@H](CO)[C@@H](O)[C@H](O)[C@H]6O)O5)[C@H]7C)C4)O[C@H](CO)[C@@H](O)[C@@H]3O)O[C@@H]2CO)[C@H](O)[C@H](O)[C@H]1O (stereo partly drawn) | 4.84% [at 9.29 µM] (inactive) |  |  |
| CC1=CC(=O)C2C(C)(C)CCC[C@]2(C)[C@H]1CO (stereo partly drawn) | 4.32% (inactive) |  |  |
| COc1ccc(CC2NCCc3c2[nH]c2ccc(C)cc32)cc1OC (stereo not drawn) | -20.8% (inactive) |  |  |
| C=C(C)C1CCC2(C(=O)O)CCC3(C(=O)O)C(CCC4C5(C)CCC(O)C(C)(C(=O)O)C5CCC43C)C12 (stereo not drawn) |  |  | inactive [at 17.3 µM] |
| COc1cc(O)cc(/C=C/c2ccc(O[C@@H]3O[C@H](CO)[C@@H](O)[C@H](O)[C@H]3O)cc2)c1 |  |  | inactive [at 17.3 µM] |
| C=CC1C(OC2OC(CO)C(O)C(O)C2O)OC=C(C(=O)OC)C1CC1CC(=O)CC(CCc2ccc(O)cc2)O1 (stereo not drawn) | 4.32% [at 17.3 µM] (inactive) |  |  |
| O=C1OCC(c2ccccc2)=C1Cc1ccccc1 | -14.2% (inactive) |  |  |
| Cc1ccc(C)c(OCCn2cc(C(=O)O)c3ccccc32)c1 | 4.01% (inactive) |  |  |
| CCCCc1nc2cc(/C=C/C(=O)NO)ccc2n1CCN(CC)CC |  | 3.26 µM (active) |  |
| COc1ccc(CNC(=O)c2sc3nc(C)cc(C)c3c2N)cc1 | -21.7% (inactive) |  |  |
| C[C@@H]1O[C@@H](O[C@H]2[C@H](O[C@H]3[C@H](O[C@H]4CC[C@@]5(C)C(CC[C@]6(C)C5CC=C5[C@@H]7CC(C)(C)C[C@@H](O)[C@]7(C)CC[C@]56C)[C@@]4(C)CO)O[C@H](C(=O)O)[C@@H](O)[C@@H]3O)OC[C@H](O)[C@@H]2O)[C@H](O)[C@H](O)[C@H]1O (stereo partly drawn) | 3.08% [at 9.29 µM] (inactive) |  |  |
| C1CCC[C@H]2CCCN3CC[C@@H](CCCCCC[C@@H]4CCCN5CC[C@@H](CC1)O[C@@H]45)O[C@@H]23 |  |  | inactive [at 0.0709 µM] |
| CCc1cnn2c(NCc3ccc[n+]([O-])c3)cc(N3CCCCC3CCO)nc12 (stereo not drawn) |  | 0.206 µM (active) |  |
